# Experimental data reported in PubChem BioAssay AID651820 (National Center for Advancing Translational Sciences (NCATS), 2012).
# Among all 340,000 compounds or so, about 12,000 (3.5%) were called active. Not shown: some 18% with an inconclusive outcome. This excerpt belongs to a sample that is enriched for actives. Unmarked numbers belong to inactive results. Calls follow the shape of the dose curve; as a rule, active = well fitted inhibition curve with a large enough effect; inconclusive = small, poorly fitted or top-dose-only effect, or another doubt; inactive = no such curve, though single readings can be large or run the other way.
# Assay: qHTS Assay for Inhibitors of Hepatitis C Virus (HCV)
# Conditions: Huh7.5.1 HCVcc-Cre infection, luciferase reporter, 44 h; series mostly up to 41.8 µM; activity change, negative = inhibition: at the top concentration
# How it was run: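 Whole-lifecycle infectious HCVcc-Cre system; cells 1,000/well, compound then virus (~0.5 moi) added 4 h after plating, 44 h culture. Luciferase read 15 sec following 15 min substrate incubation, room temp.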
# % is scaled to controls: 0 for no effect and ±100 for the full control effect; potency is read from the fitted curve at half-maximal effect.
SMILES,"activity change, negative = inhibition [%]",Potency
CC1C(=O)Nc2ccc(S(=O)(=O)N3CCN(c4ccccc4F)CC3)cc2NC1=O (stereo not given),-29.1,
CCN(CC)S(=O)(=O)c1ccc2nc(CSc3nnnn3-c3ccc(O)cc3)[nH]c2c1,-16.9,
COc1ccc(S(=O)(=O)NCCCCOc2ccc(Cl)cc2)cc1,,25.1 µM (active)
COc1ccc(OC)c(NC(=O)COC(=O)Cc2ccsc2)c1,-5.62,
CCOC(=O)[C@H]1[C@H]2COc3ccc(OC)cc3[C@@H]2N2C(=O)c3ccc(F)cc3NC(=O)[C@@]12C,-4.19,
Cc1cc2nnc(SCC(=O)N3CCN(c4ccccc4)CC3)n2c(N)n1,8,
Cc1ccc(S(=O)(=O)N(C)c2ccc(OCC(=O)OCc3ccc(C#N)cc3)cc2)cc1,25.2,
CC1CCc2c(sc3nc4n(c(=O)c23)CCS4)C1 (stereo not given),-20.1,
O=C(COC(=O)c1n[nH]c2ccccc12)Nc1ccccc1Br,-0.82,
Cc1ncoc1C(=O)NCCC(c1ccccc1)c1ccccc1,-13.5,
O=c1c2ccccc2nc2n1C(CSCc1cccc(C(F)(F)F)c1)CS2 (stereo not given),,10 µM (active)
CSc1ccc(/C=C2\NC(=O)NC2=O)cc1,23,
Cc1onc(NC(=O)c2ccc([N+](=O)[O-])o2)c1Br,12.3,
CNC(=O)NC(=O)C(C)N1CCN(C/C=C/c2ccccc2)CC1 (stereo not given),2.6,
C#CCOCCOCCOCCNc1nc(N2CCN(C(=O)Cn3cc(CCO)nn3)CC2)nc(N2CCN(C(=O)Cn3cc(CCCN=C(N)N)nn3)CC2)n1,42.9,
CC(=O)c1ccc(NC(=O)C(C)OC(=O)c2ccc(NS(=O)(=O)c3ccc4[nH]c(=O)[nH]c4c3)cc2)cc1 (stereo not given),-5.4,
Cc1cc(C)cc(NC(=O)CN2C(=O)c3ccccc3C2=O)c1,-14.1,
COc1cccc(CNC(=O)COc2cc(O)c3c(c2)OC(C)(C)CC3=O)c1,,5.01 µM (active)
COCCN(C(=S)Nc1ccccc1OC)C1CCN(C(C)C)CC1,-1.86,
COc1ccc(CNC(=O)C(C)n2nc(C)c3c(C)n(-c4ccccc4)nc3c2=O)c(OC)c1 (stereo not given),-27.5,
N#CCN(C(=O)COC(=O)C1CC2CCCC(C1)C2=O)c1ccccc1 (stereo not given),3.03,
CN(CC(=O)NC(=O)Nc1ccccc1F)Cc1ccccc1,-23.3,

SMILES,"activity change, negative = inhibition [%]",Potency
CC1CCN(c2ccc([N+](=O)[O-])c(SCCO)c2)CC1,,10 µM (active)
COc1cc(OC)c(NC(=O)c2ccc(Br)o2)cc1Cl,,11.2 µM (active)
CCCNc1ncnc2sc(C)c(C)c12,,8.91 µM (active)
COc1cccc(CNS(=O)(=O)c2ccc3c(c2)CC(C)N3C(=O)C2CCC2)c1 (stereo not given),,6.31 µM (active)
O=C(c1cc(COc2ccc(F)c(F)c2)on1)N1CCOCC1,0.0465,
O=C(Nc1ccc2sc3ccccc3c(=O)c2c1)c1ccccc1Cl,,3.55 µM (active)
NC(N)=N/N=C/c1ccc(OCc2ccc(Cl)cc2Cl)cc1,,11.2 µM (active)
CCC(=O)N(CCc1ccccc1)Cc1cc2cc(C)ccc2[nH]c1=O,2.79,
O=c1oc2ccc(C#CC3(O)CCCCC3)cc2cc1-n1cc(-c2ccsc2)nn1,6.15,
COCCCNC(=O)/C=C/c1ccc(OCc2c(F)cccc2Cl)cc1,-5.61,
CC(NC(=O)c1ccc(N2CCNCC2)c([N+](=O)[O-])c1)C12CC3CC(CC(C3)C1)C2 (stereo not given),17.7,
CCOc1ncccc1C(=O)OCC(=O)c1c[nH]c2ccccc12,-3.08,
CC(Cc1ccccc1)C(=O)N(C)Cc1ccccc1 (stereo not given),-10.3,
Nc1ccccc1Sc1ccc(C(F)(F)F)cc1[N+](=O)[O-],-1.94,
COc1cc(OC)c(C(=O)NNC(=O)c2ccccc2-n2cccc2)cc1OC,-22,
CCOC(=O)c1nc(Nc2ccc(C(=O)OC)cc2)c2ccccc2n1,-16,
CNC[C@H](CC1CCCCC1)NC[C@H](NCCC1CCCC1)[C@H](C)O,,11.2 µM (active)
c1cnc(Nc2nc(-c3ccc4ccccc4c3)cs2)nc1,-8.89,
COc1cccc(NC(=S)NCc2ccco2)c1,-5.4,
Cc1ccc(-c2csc(NC(=O)Cc3cccs3)n2)cc1C,-1.69,
COc1ccc(OC)c(-n2c(=S)[nH]c3cc(C(=O)N4CCCCC4)ccc3c2=O)c1,2.37,
CC(=O)Nc1ccc(S(=O)(=O)NCC(=O)OCC(=O)c2ccc[nH]2)cc1,30.9,

SMILES,"activity change, negative = inhibition [%]",Potency
O=C(C[n+]1cc(Br)cc2ccccc21)c1ccc(F)cc1,,10 µM (active)
CCCCn1c(=O)c(C(C)=O)c(O)c2ccccc21,1.24,
COc1ccccc1C(=O)NCCC(=O)NCC(c1ccco1)N1CCCCC1 (stereo not given),32.7,
COc1ccc(-c2n[nH]c(C)c2-c2ccc(OC)c(OC)c2)c(O)c1,,11.2 µM (active)
Cc1cnc(NC(=O)CSc2c(Cl)cccc2Cl)s1,6.41,
CCCN(CC(=O)Nc1ccccc1C)C(=O)c1ccc2[nH]c3c(c2c1)CC(C)CC3 (stereo not given),-29.8,
CCCCn1c(=S)[nH]c2ccccc2c1=O,-12.8,
COc1ccc(COC(=O)c2n[nH]c3ccccc23)cc1F,-17.8,
COC(=O)C1=C(c2cc3ccccc3s2)C[C@@H]2CC[C@H]1N2C(=O)NC(C)C,-26.4,
COc1ccc(C(=O)Nc2cccc(/C=C(/CCC(=O)O)c3nc4ccccc4s3)c2)cc1,10.6,
C[C@H](CO)N1C[C@H](C)[C@H](CN(C)CC2CC2)Oc2ccc(NC(=O)CCN3CCOCC3)cc2C1=O,-0.967,
Cn1nc(C(F)(F)F)c(C(=O)Nc2cccc(C(F)(F)F)c2)c1SCc1ccc(Cl)cc1,,10 µM (active)
Nc1c(C(=O)c2cccs2)sc2nsc(SCCN3CCCCC3)c12,,10 µM (active)
Cc1ccccc1Nc1nnc(C)c(=O)[nH]1,5.21,
C=CCc1ccc(OCC(O)CN2CCN(Cc3ccccc3)CC2)c(OC)c1 (stereo not given),-23.4,
COc1ccc(OC)c(C(c2nnnn2C(C)(C)C)N2CCc3ccccc3C2)c1 (stereo not given),,7.94 µM (active)
O=C(CN1CCOCC1)Nc1cccc([N+](=O)[O-])c1,7.8,
O=C(CCN1C(=O)c2ccccc2C1=O)Nc1ccncc1,10.5,
COc1ccc(NC(=O)CN(C)C(=O)c2cc(-c3ccc(C)o3)nc3ccccc23)cc1,-21.8,
CC1CN(Cc2ccco2)C(=S)N(c2ccccc2)C1=O (stereo not given),27.2,
COc1ccc(-c2cc(C(=O)N/N=C/c3cccnc3)c3ccccc3n2)c(OC)c1,-20.3,
